An excerpt weighted towards active compounds, which were near 22% of everything screened.
E-sel TNF inh = blocks E-selectin expression induced by TNF alpha | HUVEC TNFa-induced E-selectin immunofluorescence, high content | inhibition, % at 2 µM | actives 0.71% (n = 120,000);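 active = inhibition above the batch mean plus 3 SD, and confirmed as a hit on visual image review, cut at about 43% in these data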;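 also: 0% = TNF-stimulated DMSO wells and 100% = unstimulated control wells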
cytoskel mod = cytoskeleton assembly modification; HUVEC TNFa F-actin phalloidin imaging, high content; AID 836; inhibition, % at 2 µM; actives 0.18% (n = 91,000);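 active = inhibition above the batch mean plus 3 SD and confirmed as a hit by visual image inspection, cut at about 30% in these data, passing the limit was not always enough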
CYP2C9 activ = increases human cytochrome P450 2C9 activity; recombinant CYP2C9, luciferin-H conversion, luminescence; active compounds read high; factor 1 = untreated enzyme, 0 = blocked; activation factor at 5 µM; actives 1.4% (n = 96,000); AID 1024;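 active = activation factor of 2 or more for CYP2C9 at a 5 µM dose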;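 also: 0 = sulfaphenazole-blocked wells and 1 = vehicle-only wells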
CYP2C9 inh = inhibitors of human CYP2C9; actives 20% (n = 96,000); AID 777; CYP2C9 Supersomes, luciferin-H conversion, luminescence; P11712; inhibition, % at 5 µM;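 active = blocking of liver enzyme CYP2C9 beyond about 50% at 5 µM, limit read from the data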
CYP2C19 inh = blocks human cytochrome P450 2C19; P33261; CYP2C19 Supersomes, luciferin-H EGE luminescence, 30 min; inhibition, % at 5 µM; actives 21% (n = 96,000); AID 778;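 active = CYP2C19 inhibition above a set limit at 5 µM in the primary screen, cut at about 50% in these data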;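 also: plate controls were negative control wells for no effect and 2.5 mM tranylcypromine positive control for full effect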
Target sequence (P33261 whole entry, looked up): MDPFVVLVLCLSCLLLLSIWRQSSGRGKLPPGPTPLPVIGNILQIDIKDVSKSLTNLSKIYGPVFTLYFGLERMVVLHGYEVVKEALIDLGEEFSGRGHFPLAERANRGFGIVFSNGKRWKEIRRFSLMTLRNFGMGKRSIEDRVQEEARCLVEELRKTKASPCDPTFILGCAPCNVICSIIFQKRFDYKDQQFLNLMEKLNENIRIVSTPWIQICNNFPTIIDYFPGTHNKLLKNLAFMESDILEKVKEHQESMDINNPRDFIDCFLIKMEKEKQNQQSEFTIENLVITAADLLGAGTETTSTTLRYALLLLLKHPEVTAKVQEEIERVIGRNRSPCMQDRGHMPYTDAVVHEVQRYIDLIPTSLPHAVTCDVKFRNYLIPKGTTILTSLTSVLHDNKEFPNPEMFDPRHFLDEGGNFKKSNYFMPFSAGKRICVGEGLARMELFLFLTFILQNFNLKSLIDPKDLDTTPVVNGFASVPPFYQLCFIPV
CYP2C19 act = increases human CYP2C19 enzyme activity. P33261. recombinant CYP2C19, luciferin-H EGE luminescence; active compounds read high; 0 = fully inhibited enzyme, 1 = untreated enzyme. activation factor at 5 µM. 96,000 tested, under 10 active;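 active = activation factor of at least 2 at 5 µM in the primary screen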;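 also: 0 = wells with 2.5 mM tranylcypromine and 1 = vehicle-only wells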
An asterisk follows results filed as active; / = not tested or not shown.

SMILES	E-sel TNF inh	cytoskel mod	CYP2C9 activ	CYP2C9 inh	CYP2C19 inh	CYP2C19 act
O=C(NCCCN1CCOCC1)c1cn(-c2ccccc2)nc1-c1cccs1	-1	-9	1	1	2	1
CCOC(=O)N1CCN(C(=O)c2ccc(OCC)cc2)CC1	-10	/	/	/	/	/
CCOC(=O)CSC1=C(C#N)C(c2ccc(Cl)cc2)CC(=O)N1 (stereo not drawn)	0	5	0	98*	96*	0
CC(=O)N(C)c1ccc(OCC(O)COc2ccc(N(C)C(C)=O)cc2)cc1	-8	2	1.1	-6	-11	1.1
CC(C)=CCC/C(C)=C/CC/C(C)=N/O	25	-34	0.8	18	26	0.7
CCOC(=O)c1c(C)[nH]c(C)c1C(=O)CN1C(=O)NC(CC(C)C)C1=O (stereo not drawn)	-28	-47	0.9	14	59*	0.4
NS(=O)(=O)c1ccc(CCNC(=O)COC(=O)C2CCCN2C(=O)c2cccs2)cc1 (stereo not drawn)	8	-7	0.6	37	75*	0.2
CN(Cc1ccccc1)c1nc2c(c(=O)[nH]c(=O)n2C)n1Cc1ccccc1Cl	-11	-9	0.8	17	6	0.9
Cc1csc(NC(=O)CSc2nnc(-c3cccs3)n2C)n1	-13	65*	0.6	41	52*	0.5
Cn1c(=O)c2c(ncn2CC(=O)Nc2ccc(N3CCOCC3)cc2)n(C)c1=O	-23	4	0.7	32	-8	1.1
C=CCn1c(N)c(-c2nc3ccccc3n2C)sc1=S	1	-1	0.1	86*	44	0.6
CCCCCCn1c(SCC(C)C)nc2c1c(=O)[nH]c(=O)n2C	-6	62	0.4	57*	35	0.6
COC(=O)c1ccccc1S(=O)(=O)N(CCCO)Cc1cc2c(C)ccc(C)c2[nH]c1=O	-9	17	0.2	84*	54*	0.5
N#CC1=C(N)OC2=C(C(=O)CCC2)C1C1C=CCCC1 (stereo not drawn)	4	20	0.3	73*	84*	0.2
Cc1cc(Oc2nc3c(C)cccn3c(=O)c2/C=C(\C#N)S(=O)(=O)c2ccc(Cl)cc2)ccc1Cl	-29	/	/	/	/	/
Cc1cc(S(=O)(=O)N2CCCC2)ccc1OCC(=O)N1CCOCC1	6	/	0.5	48	5	0.9
O=C1CCN2C=Nc3cccc4ccc1c2c34	/	6	0.9	13	6	0.9
CCOC(=O)CN1N=C(/C=C/c2ccc(C(C)C)cc2)CCC1=O	1	/	/	/	/	/
CC(C)(CNS(=O)(=O)c1ccc(Cl)cc1)N1CCCCC1	-18	/	0.9	6	64*	0.4
Cc1cccc(OCC(=O)Nc2nnn(C)n2)c1C	-48	4	/	/	/	/
Cn1c(/C=N/NC(=O)c2ccccc2Br)nc2ccccc21	23	13	0.4	62*	69*	0.3
O=C(CN1C(=O)c2ccccc2S1(=O)=O)NC1CC2CCC1C2 (stereo not drawn)	/	-24	1.1	-14	23	0.8
O=C1CCc2cc(S(=O)(=O)N3CCC(C(=O)NCCC4=CCCCC4)CC3)ccc2N1	7	5	0.7	26	31	0.7
C=CC(O)(C#CCN(CC)CC)c1ccccc1 (stereo not drawn)	3	-5	0.9	12	45	0.5
CCn1c(SCC(=O)NCCc2ccc(Cl)cc2)nnc1-c1cccs1	-19	-15	0.2	81*	78*	0.2
SMILES	E-sel TNF inh	cytoskel mod	CYP2C9 activ	CYP2C9 inh	CYP2C19 inh	CYP2C19 act
CCOc1ccc(-c2cn(CCC#N)cn2)cc1	4	/	0.6	41	65*	0.3
CCC(=O)c1ccccc1OCCCn1cncn1	/	-3	0.7	31	90*	0.1
Cc1nn(-c2nc(-c3ccco3)cc(C(F)(F)F)n2)c(C)c1Br	/	6	0.5	52*	16	0.8
O=C(CSc1nccn1Cc1ccccc1)NCc1ccccc1	7	-8	0.4	56*	89*	0.1
O=S(=O)(c1cccc2cccnc12)N(CCO)CCO	7	11	1.4	-36	-17	1.2
Cc1ccc(C)c2[nH]c(=O)c(CN(Cc3ccc4c(c3)OCO4)Cc3nnnn3Cc3ccco3)cc12	33	-8	0.2	75*	38	0.6
O=C(Nc1cccn2ncnc12)c1ccc(Cl)cc1Cl	26	-7	1.5	-52	7	0.9
Cc1ccc(C(=O)C(OC(=O)c2cnccn2)c2ccccc2)cc1C (stereo not drawn)	-9	/	/	/	/	/
CCC1Oc2ccccc2N(CC(=O)NCCc2ccc(OC)c(OC)c2)C1=O (stereo not drawn)	5	19	/	/	/	/
COc1ccc(C(=O)Nc2ccc(S(=O)(=O)NCc3ccco3)cc2)cc1OC	-5	-18	1.1	-5	-4	1
O=C(c1ccc(Cl)cc1)N1CCN(c2ccc(F)cc2)CC1	10	7	/	/	/	/
COc1ccccc1OCC(=O)N1CCN(c2ccccc2OC)CC1	/	/	0.7	30	40	0.6
CCC(C)n1c(SCC(=O)NC(=O)Nc2ccc3c(c2)OCCO3)nc2ccccc2c1=O (stereo not drawn)	/	10	0.1	90*	12	0.9
Cc1ccc(-n2c(=S)[nH]c3c(oc4ccccc43)c2=O)cc1C	-37	/	/	/	/	/
COC(=O)Cn1c(C(F)(F)F)nc2ccccc21	14	-1	/	/	/	/
Cc1noc2ncnc(Sc3c(Cl)cccc3Cl)c12	24	2	0.5	52*	97*	0
CN1CC[n+]2c(CN3C(=O)c4ccccc4C3=O)csc21	16	18	1.1	-13	-9	1.1

Compound activity deposited in PubChem by several laboratories.
